Screening data (PubChem BioAssay)
HT1080 IDH1KD tx: qHTS for induction of synthetic lethality in tumor cells producing 2HG: qHTS for the HT-1080-IDH1KD cell line | HT-1080 IDH1 knockdown viability, ATP luminescence, 48 h | Potency, µM (top dose mostly 46.1 µM), inactives show at the top dose activity, negative = toxicity, actives largely listed as cytotoxic | 360,000 compounds, 2% hits | AID 686971, 2013;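 also: 0% = DMSO wells and -100% = cell-free medium wells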
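CellTiter-Glo luminescence after 48 h compound exposure at 37 degrees C of IDH1-knockdown HT-1080 cells in 5% FBS RPMI. %Activity scaled between DMSO wells and cell-free media wells, with curves fitted and assigned curve classes.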
TDP1 cell noCPT: qHTS for Inhibitors of human tyrosyl-DNA phosphodiesterase 1 (TDP1): qHTS in cells in absence of CPT; 420,000 compounds, 15% hits; Potency, µM (highest dose often 46.2 µM), inactives show at the top dose activity change, negative = growth inhibition, usual class: inhibitors; DT40 Tdp1-/- hTDP1 cells, no CPT, ATP luminescence, 48 h; also: nearly all actives have a fitted effect of over 55% in size
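Seeded 400 DT40-hTDP1 cells/well (vehicle DMSO, no 20 nM CPT); pinned compounds; ≥48 hr at 37 °C; CellTiter-Glo luminescence as viability measure.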
KB-3-1 cytotox: qHTS assay for MDR1-selective chemotherapeutics: Primary screen using the parental adenocarcinoma cell KB-3-1; KB-3-1 viability, CellTiter-Glo ATP luminescence, 72 h; Potency, µM (titrated, usually from 46.1 µM), most hits filed as cytotoxic; 400,000 compounds, 1.4% hits; also: nearly all actives have a fitted effect of over 60% in size
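Viability of parental KB-3-1 cells, measured by CellTiter-Glo luminescence, followed a 72 h incubation at 37 °C with pinned compounds in phenol-red-free DMEM containing 10% FBS.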
DT40 TDP1 CPT: qHTS for Inhibitors of human tyrosyl-DNA phosphodiesterase 1 (TDP1): qHTS in cells in presence of CPT; chicken DT40 Tdp1-/-;hTDP1 cells + 20 nM CPT, ATP luminescence, 48 h; 420,000 compounds, 12% hits; AID 686979, 2013; Potency, µM (top dose mostly 46.2 µM), inactives show at the top dose activity change, negative = growth inhibition, hits mostly inhibitors; also: nearly all actives have a fitted effect of over 55% in size
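Chicken DT40 Tdp1-/- cells complemented with human TDP1, 400 cells/well, exposed to compounds plus 20 nM camptothecin for at least 48 h at 37 C; viability read as ATP content by CellTiter-Glo luminescence.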
KB-V1 cytotox: qHTS assay for MDR1-selective chemotherapeutics: Primary screen using the drug-selected MDR subline cells KB-V1; KB-V1 MDR cells viability, CellTiter-Glo, 72 h; Potency, µM (titrated, usually from 46.1 µM), actives largely listed as cytotoxic; 400,000 compounds, 3.4% hits; also: nearly all actives have a fitted effect of over 60% in size
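Readout: CellTiter-Glo luminescence, 10 min after addition. Cells: KB-V1 MDR subline, 72 h at 37 degrees C with compound. Analysis: corrected, normalized data fitted to concentration-effect curves.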
HT1080NT lethal: qHTS for induction of synthetic lethality in tumor cells producing 2HG: qHTS for the HT-1080-NT fibrosarcoma cell line. HT-1080-NT fibrosarcoma viability, CellTiter-Glo ATP luminescence, 48 h. Potency, µM (top dose mostly 46.1 µM), inactives show at the highest dose activity, negative = less viability, most hits filed as cytotoxic. 360,000 compounds, 1.6% hits. AID 686970, 2013;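 also: NT is the 2HG producing partner of a matched IDH1 knockdown line; 0% = DMSO-treated cells and -100% = media-only wells without cells; nearly all actives have a fitted effect of over 55% in size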
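750 cells/well, RPMI + 5% FBS; 2 h settle, compound pin-transfer, 48 h at 37 degrees C. CellTiter-Glo 10 min RT, luminescence. Normalized to DMSO and media-only wells.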
* hit, by the source's call; i = inactive; ? = inconclusive; nt = not tested or not shown; [ ] = remark or other dose. Sampled rows, rich in hits. Any-hit rate of the full collection: about 19%. Calls follow the shape of the dose curve; as a rule, active = well fitted curve in the direction sought with a large enough effect; inconclusive = small, poorly fitted or top-dose-only effect, or another doubt; inactive = no such curve, though single readings can be large; an effect the other way counts as inactive or inconclusive. Unless noted, % is scaled to controls: 0 for no effect and ±100 for the full control effect; potency is read from the fitted curve at half-maximal effect.

SMILES	HT1080 IDH1KD tx	TDP1 cell noCPT	KB-3-1 cytotox	DT40 TDP1 CPT	KB-V1 cytotox	HT1080NT lethal
C=CCC(CC=C)(CNC(=O)C(=O)Nc1cccc(C(F)(F)F)c1)c1ccccc1	nt	21µM*	nt	18µM*	nt	nt
N#Cc1cn(-c2ccccc2)nc1-c1cc2ccccc2oc1=O	0%	16µM*	i	?	i	-7%
O=C(c1ccc(Cn2cc(Br)cn2)cc1)N1CCN(c2ccccc2)CC1	?	16µM*	i	15µM*	i	?
O=C(COc1ccc2c3c(c(=O)oc2c1)CCC3)Nc1ccccn1	10%	12%	i	-2%	i	7%
Cc1c(C(=O)OCCOc2ccccc2)[nH]c2c1C(=O)CC(c1ccc(C(C)(C)C)cc1)C2 (centres undefined)	nt	?	i	-26%	i	nt
CC(=O)c1cccc(NC(=O)Nc2sc3nc4n(c(=O)c3c2C)CCC(C)CC4)c1 (centres undefined)	nt	8.2µM*	i	?	?	nt
O=c1[nH]c2ccccc2n1CCC1CCCCC1	?	?	i	-25%	18µM*	-14%
CCCC(O)(CCN1CCOCC1)c1ccc(Br)cc1 (centres undefined)	-6%	?	i	?	i	0%
COc1cc(C)ccc1OCCOCCOc1cccc2ccc(C)nc12	?	16µM*	i	16µM*	i	-13%
COc1ccc(S(=O)(=O)N2CCCOC2CNC(=O)C(=O)NCCO)cc1 (centres undefined)	2%	2%	i	5%	i	14%
Cc1c(CN2CCOc3ccc(C(C)(O)COc4ccccc4)cc3C2)cnn1C (centres undefined)	nt	-29%	nt	-7%[9.04 µM]	nt	nt
O=C(Nc1ccc(S(=O)(=O)N2CCCC2)cc1)c1ccc(Cl)nc1	-11%	?	i	?	i	-15%
CCCC1=C(C(=O)OCC)C(c2ccc(N(C)C)cc2)n2ncnc2N1 (centres undefined)	-23%	26µM*	?	?	18µM*	-14%
O=C(O)c1ccc2c(c1)CC(c1ccccc1)OC2=O (centres undefined)	9%	-9%	i	7%	i	11%
c1ccc2c(c1)nnn2-c1ncnc2sccc12	0%	-23%	i	4%	?	0%
O=C1c2ccccc2-c2onc3ccc(N4CCCC4)c1c23	?	26µM*	?	?	?	?
O=c1c2oc3ccccc3c2n(Cc2ccccc2Cl)c(=O)n1Cc1ccco1	nt	22%	i	16%	i	nt
CC1(O)CC(c2ccc(Cl)cc2)=NN1C(=O)c1ccc([N+](=O)[O-])cc1 (centres undefined)	16µM*	18µM*	?	21µM*	?	10µM*
Cc1nc(SC2CC(=O)N(c3ccccc3)C2=O)nc2c1CCCC2 (centres undefined)	11µM*	-29%	i	?	?	?
O=C(CSc1nnnn1-c1cccc2ccccc12)Nc1ccc(C(=O)O)cc1	9%	2%	i	17%	i	11%
NC(=O)c1ccccc1NC(=S)NC(=O)CCc1ccccc1	3.3µM*	2.6µM*	i	3.7µM*	i	3.3µM*
COc1ccc2[nH]cc(CCN=C(NC(=O)c3ccccc3OC)Nc3nc(C)cc(C)n3)c2c1	nt	nt	i	nt	?	nt
COc1ccc(-c2nc(N)n(S(=O)(=O)c3ccc(C)cc3)n2)cc1	0%	?	i	?	?	-18%
c1ccc(-c2nc(-c3ccccn3)nc(-c3ccccn3)n2)nc1	?	15µM*	i	?	?	?
CC1(C)Cc2c(cnn2-c2ccccc2)C(NC(=O)c2ccc[n+]([O-])c2)C1 (centres undefined)	-1%	-13%	i	-3%	i	-6%
SMILES	HT1080 IDH1KD tx	TDP1 cell noCPT	KB-3-1 cytotox	DT40 TDP1 CPT	KB-V1 cytotox	HT1080NT lethal
COc1ccccc1N1CCN(C(=O)c2cc(=O)c3c(C)cc(C)cc3o2)CC1	0%	-22%	i	-24%	i	4%
COc1ccc2c(c1)CC/C(=C\c1ccc(OC)c(Cn3nc(C)cc3C)c1)C2=O	?	18µM*	?	16µM*	?	?
O=C(NCCN1CCC(n2c(=O)[nH]c3ccccc32)CC1)c1ccccc1C(F)(F)F	7%	?	i	?	i	1%
Cc1ccc(S(=O)(=O)NCc2ccncc2)c(C)c1C	?	1.3µM*	?	1.8µM*	?	-20%
CCOc1ccc(Br)cc1S(=O)(=O)Nc1ccc(NC(=O)c2ccccc2F)cc1	-26%	16µM*	?	?	?	-28%
COc1ccc(-c2cc(C(=O)Nc3c(Cl)cc(Cl)cc3Cl)c3ccccc3n2)cc1OC	0%	?	i	?	?	6%
COc1ccc(CNc2cc(-c3ccccc3Cl)ncn2)c(OC)c1	nt	-11%	nt	?	nt	nt
COc1cc2nc(N3CCCN(C)CC3)nc(NC3CCOCC3)c2cc1OC	-12%	7.1µM*	nt	11µM*	nt	-16%
COc1cccc2c(SCC(=O)N/N=C/c3ccc(O)cc3O)cc(C)nc12	?	10µM*	?	?	i	?
Cc1ccc(-n2nc(C)c3c(C(=O)NCc4ccc(F)cc4)cc(C)nc32)cc1	nt	?	i	-4%	i	nt
Cc1c(NC(=S)NC(=O)c2ccc(-c3ccc(Cl)cc3)o2)cccc1C(=O)O	-6%	5%	i	3%	i	-25%
COc1ccc(CCn2c(=O)c3cccnc3n(CC(=O)Nc3c(C)cc(C)cc3C)c2=O)cc1OC	nt	?	i	-19%	i	nt
CCc1ccc(NC(=O)CSc2nc3ncccc3[nH]2)cc1	nt	13µM*	nt	?	nt	nt
O=C(Nc1ccc(C(F)(F)F)cc1)c1cccnc1N1CCOCC1	?	?	i	-19%	16µM*	-7%
CCC(=O)Nc1ccccc1Nc1cc(C#N)c(C#N)cc1[N+](=O)[O-]	-19%	?	i	?	i	-13%
